Rows were chosen to be rich in hits. Some 2.8% of all compounds tested hit in one or more screens of this group.
HIF activator: HIF pathway transcriptional activation; U2OS HRE-luciferase reporter, luminescence; normalized: DMSO 0%, desferrioxamine 100%; AID 1910; hit rate 0.32% among 300,000; activation, % at 7.5 µM (by protocol);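 active = mean activation of at least 10% of the iron chelator positive control signal, with at least half of replicates also reaching 10%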
PolyA inh: inhibitors of polyadenylation in S. cerevisiae. S. cerevisiae SKY197-pL101 polyadenylation reporter, beta-gal luminescence; efflux-impaired pdr1/pdr3 knockout yeast; score 100 = 6 SD above DMSO. activity score, % at 12 µM. hit rate 0.02% among 300,000. AID 1875;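 active = lowest replicate activity score at least 50, where 100 means six control SD above control mean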;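 also: yeast exposed to compound for 9 h at 30 °C; higher score means more reporter readthrough which indicates perturbed polyadenylation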
p-CIP stab down: compounds decreasing mouse p/CIP protein stability; Q05BA5; F442A p/CIP-EGFP cells, EGFP fluorescence, 16 h; decrease of EGFP signal, % at 10 µM; hit rate 0.01% among 290,000; AID 1984;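 active = EGFP signal decrease of at least 30% at 10 µM or well 3 SD below plate mean, unless failing retest; inactive = the rest, including hits failing retest or dose response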
Platelet DG rel: modulates dense granule release in human platelets. human platelet-rich plasma, SFLLRN dense granule ATP release, luminescence. hit rate 0.22% among 300,000. inhibition, %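 (compounds screened at 7.5 µM in platelet-rich plasma)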;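 active = mean replicate score, as percent of positive control, at or above 50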
AHR act: activators of human aryl hydrocarbon receptor. P35869. AHR-responsive luciferase reporter cells, luminescence. activation, % at 5 µM. hit rate 2.5% among 320,000. AID 2796; in the data active = activation above about 47%;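 also: 0% = vehicle wells and 100% = reference agonist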
Target sequence (P35869 whole entry, looked up): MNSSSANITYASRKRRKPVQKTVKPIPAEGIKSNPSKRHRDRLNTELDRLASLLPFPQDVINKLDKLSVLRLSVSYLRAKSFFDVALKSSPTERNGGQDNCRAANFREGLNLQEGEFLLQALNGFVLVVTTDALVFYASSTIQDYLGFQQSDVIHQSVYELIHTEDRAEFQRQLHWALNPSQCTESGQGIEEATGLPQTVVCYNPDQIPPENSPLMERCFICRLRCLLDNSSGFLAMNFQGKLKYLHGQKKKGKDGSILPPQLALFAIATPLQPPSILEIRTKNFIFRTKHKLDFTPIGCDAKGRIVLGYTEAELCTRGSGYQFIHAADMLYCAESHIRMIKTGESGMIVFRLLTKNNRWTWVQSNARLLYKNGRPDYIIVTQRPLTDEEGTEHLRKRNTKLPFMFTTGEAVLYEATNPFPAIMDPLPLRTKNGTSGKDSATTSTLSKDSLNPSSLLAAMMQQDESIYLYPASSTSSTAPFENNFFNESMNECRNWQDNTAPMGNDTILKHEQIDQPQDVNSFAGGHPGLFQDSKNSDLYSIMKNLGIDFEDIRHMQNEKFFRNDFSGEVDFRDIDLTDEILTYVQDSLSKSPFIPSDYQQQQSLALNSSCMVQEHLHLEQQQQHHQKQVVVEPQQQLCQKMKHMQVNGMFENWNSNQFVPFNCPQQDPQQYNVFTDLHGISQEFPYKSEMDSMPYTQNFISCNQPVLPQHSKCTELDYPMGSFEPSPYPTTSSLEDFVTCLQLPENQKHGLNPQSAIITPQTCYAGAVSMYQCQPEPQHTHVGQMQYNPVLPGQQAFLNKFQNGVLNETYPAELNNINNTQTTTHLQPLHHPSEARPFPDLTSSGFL
AHR act cf: human AHR activation, confirmation; shares compounds with AHR act; human cells, AHR-responsive luciferase reporter, luminescence; activation, % at 9 µM; hit rate 87% among 2,300; in the data active = activation above about 49%;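 also: HepG2 hepatoma cells carrying a DRE-driven firefly luciferase reporter; 0% = vehicle wells and 100% = reference agonist wells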
PXR act counter: PXR activation, counter-screen for AHR activators | hit rate 88% among 2,300 | cell-based PXR reporter, luciferase luminescence | activation, % at 11.6 µM | shares compounds with AHR act | AID 434939; in the data active = activation above about 11%;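 also: human hepatoma DPX-2 cells expressing full-length human PXR; 0% = DMSO and 100% = reference agonist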
* hit, by the source's call; . = no result given.

SMILES	HIF activator	PolyA inh	p-CIP stab down	Platelet DG rel	AHR act	AHR act cf	PXR act counter
CC(=O)Nc1ccc(C(=O)N(C)c2ccccc2)cc1	0	4	-4	77*	1	.	.
CC(C)CN(C(=O)c1cc(=O)[nH]c2ccccc12)c1c(N)n(Cc2ccccc2)c(=O)[nH]c1=O	-1	9	.	3	0	.	.
CCOC(=O)c1cc(-c2ccccc2)nc2ccc(C)cc12	0	-13	4	-1	2	.	.
C(=N\Nc1nc2ccccc2[nH]1)/c1ccc2ncccc2c1	-3	4	-2	12	6	.	.
Cc1cc(C)c2c(c1)SC1=NC(c3ccccc3)(C(F)(F)F)NC(=O)N12 (stereo unspecified)	1	20	10	6	91*	66*	21*
COc1ccc(/C=N/Nc2nc(N)cc(Cl)n2)cc1OC	1	-5	-22	10	89*	72*	16*
CCn1cnnc1SCC(=O)c1c(N)n(C2CC2)c(=O)[nH]c1=O	.	.	.	.	2	.	.
CCn1nc(C)c(C2C(C#N)=C(N)OC3=C2C(=O)CC(C)(C)C3)c1C (stereo unspecified)	.	-1	-2	-14	-1	.	.
CC(C)(C)NC(=O)NC(=O)CN1C(=O)NC(c2ccccc2)(c2ccccc2)C1=O	0	-1	-19	-4	0	.	.
BrC(=C\c1ccccc1)/C=N/Nc1nc2ccccc2[nH]1	3	-16	0	3	149*	49*	59*
Cc1cc(NC(=O)CCC(=O)N(c2ccc(F)cc2)C(C(=O)NC2CCCC2)c2ccncc2)no1 (stereo unspecified)	-2	15	-18	.	91*	81*	21*
CCOc1ccc(S(=O)(=O)N(CC(=O)N2CCC(C(N)=O)CC2)c2ccc(F)cc2)cc1	0	8	-17	12	-1	.	.
O=C(NC1CC2CCCC(C1)N2C(=O)Nc1ccc(F)cc1)c1ccccc1 (stereo unspecified)	0	12	-17	-76	12	.	.
Cc1cccc(NCC(=O)N/N=C\c2ccccn2)c1	1	15	-13	-1	38	.	.
CCn1ncc(Br)c1C(=O)Nc1ccc(Cl)cn1	0	-21	11	2	105*	115*	45*
Cc1c(C(=O)Nc2ccccc2[N+](=O)[O-])csc1-c1ccccc1	1	-13	-4	2	122*	63*	27*
CCCCCCC(=O)Nc1c(O)c2ccccc2[nH]c1=O	0	10	-4	-3	4	.	.
COc1ccc(OC)c2nc(-c3cccnc3)ccc12	2	-2	-3	1	93*	143*	22*
CC1CC(=O)NN=C1c1cccs1 (stereo unspecified)	0	-18	-12	36	-1	.	.
Cc1onc(-c2ccccc2Cl)c1C(=O)Nc1ccc(-c2cn3cccnc3n2)cc1	-1	27	-14	-11	3	.	.
Cn1c(=O)c2c(SCC(=O)NCCc3ccccc3)nc(C3CC3)nc2n(C)c1=O	0	12	-12	-4	1	.	.
COc1ccc(/C=N/Nc2nncn2N)cc1Br	-19	2	8	1	88*	41	12*
Cc1ccc(CSc2nc3ccccc3cc2C=O)cc1	1	10	-10	-3	82*	72*	15*
Cc1c(-c2ccccn2)c(=O)[nH]n1-c1ccc(F)cc1	-2	-1	14	-3	91*	77*	11*
Cn1cncc1C#Cc1c(C=O)n(C)c2ccccc12	.	.	.	.	114*	109*	23*
SMILES	HIF activator	PolyA inh	p-CIP stab down	Platelet DG rel	AHR act	AHR act cf	PXR act counter
CCCn1c(NC(=S)Nc2ccccc2)nc2ccccc21	0	-6	-16	-4	83*	75*	11*
Cc1ccc(C(=O)N[C@H](C(=O)N2CCN(c3ccccc3F)CC2)C(C)C)cc1	0	-4	-18	11	1	.	.
CCOC(=O)c1sc(N/N=C/c2ccc(N(C)C)cc2)nc1C	1	2	-7	-3	130*	86*	11*
CC(=O)c1noc(C)c1C(=O)Nc1nccs1	0	-3	-5	0	103*	81*	.
c1cc(-c2cc3cc4c(cc3cn2)OCO4)cs1	.	.	.	.	118*	114*	25*
C=CCNc1nc2ccccc2c(=O)[nH]1	0	12	19	8	94*	8	9
NC(=S)N/N=C/c1ccc(-c2ccccc2)o1	1	-9	-6	1	93*	32	21*
COc1ccc(NC(=O)c2cc(=O)[nH]c3ccccc23)cc1	-16	4	-5	0	100*	108*	20*
Cc1cc(C)nc(N/N=C/c2ccccc2Cl)n1	4	7	-3	13	8	.	.
Cc1cc(/C=N/NC(=O)c2cc3ccccc3o2)c(C)n1C	.	7	-7	-2	14	.	.
CC(=O)/C(=N/Nc1ccccc1C)N1CCOCC1	0	20	-8	-3	11	.	.
Cc1ncc(CO)c(/C=N/Nc2ccc(C(F)(F)F)cn2)c1O	9.6*	-14	-19	6	81*	2	15*
Clc1ccc(-c2csc(N3CCN(c4ccccc4)CC3)n2)cc1	0	-3	-1	1	6	.	.
NNC(=O)c1[nH]c(-c2ccccc2)cc1-c1ccccc1	-1	9	6	-4	10	.	.
C=CCOn1c(C)c(C(C)=O)c2c3no[n+]([O-])c3ccc21	0	0	-9	-2	111*	78*	85*
CCc1ccc(NC(=O)Cn2cc([N+](=O)[O-])nc2C)cc1	-2	-13	-12	-3	.	.	.
Cc1cc(=O)[nH]c(N/N=C/c2ccc(Br)s2)n1	1	0	-1	7	81*	66*	.
CCn1c2ccccc2c2cc(Nc3cc(C)nc4ncnn34)ccc21	1	-1	-13	14	132*	89*	90*
CC[C@@]1(C(=O)OC)N[C@H](CN(C)S(=O)(=O)c2ccc(C(C)(C)C)cc2)[C@@H]2C(=O)N(C)C(=O)[C@@H]21	.	.	.	.	0	.	.
COc1ccc(NC(=O)c2cccc3c(Br)cccc23)cc1	2	5	-4	-7	93*	121*	.
C=CCCC(=O)Nc1nc(C)c(-c2csc(Nc3ccccc3OC)n2)s1	4	0	3	-6	101*	65*	31*
O=C1c2ccccc2C(=O)N1CCC1=CCCCC1	2	-24	16	-1	103*	121*	17*
CC(C)c1ccc(NC(=O)c2cccc(NC3=NC4CS(=O)(=O)CC4S3)c2)cc1 (stereo unspecified)	1	1	-2	-3	1	.	.
CC1(C)CC(NCc2ccc3c(c2)OCO3)CCO1 (stereo unspecified)	0	24	-3	-1	-1	.	.
COc1cc2c(cc1NC(=O)C(C)N1CCN(S(=O)(=O)c3ccccc3[N+](=O)[O-])CC1)oc1ccccc12 (stereo unspecified)	0	5	0	6	42	.	.

Screening data from PubChem.
